Screening results (PubChem)
In the library only some 22% were active in any assay of this set; here they are far more common.
Pf growth 48h: Primary qHTS for delayed death inhibitors of the malarial parasite plastid, 48 hour incubation | P. falciparum luciferase growth in erythrocytes, 48 h | Potency, µM (top dose mostly 28.7 µM), for inactives: top-dose activity change, negative = inhibition, most hits filed as inhibitors | hit rate 5.9% among 310,000 | AID 504832, 2011; note: potency is the fitted concentration of half-maximal effect; % is set by controls: 0 for no effect and ±100 for the full control effect
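First compound was added to culture medium, then infected red cells at 0.1% parasitemia and 2% hematocrit (final). After incubation at 37 C under 5% CO2, luciferase detection reagent was dispensed and light output recorded.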
Cycloheximide cs: Cycloheximide Counterscreen for Small Molecule Inhibitors of Shiga Toxin; cell reporter, cycloheximide protein synthesis inhibition counterscreen; hit rate 12% among 300,000; max response, %; in the data active = max response mostly above about 13%, no sharp cut-off; inactive = mostly below about 14%; note: read at 38.3 µM for the half of the compounds with a filed dose; 0% is about no effect
LmPK inh: qHTS Assay for Inhibitors of Leishmania Mexicana Pyruvate Kinase (LmPK) | Q27686 | purified LmPK, Kinase-Glo ATP luminescence, 1 h | Potency, µM (top dose mostly 57.5 µM), for the others: at the top dose activity change, negative = inhibition, usual class: inhibitors | hit rate 0.37% among 290,000 | AID 1721, 2009; note: potency is the fitted concentration of half-maximal effect; % is set by controls: 0 for no effect and ±100 for the full control effect
Target sequence (Q27686 whole entry, looked up): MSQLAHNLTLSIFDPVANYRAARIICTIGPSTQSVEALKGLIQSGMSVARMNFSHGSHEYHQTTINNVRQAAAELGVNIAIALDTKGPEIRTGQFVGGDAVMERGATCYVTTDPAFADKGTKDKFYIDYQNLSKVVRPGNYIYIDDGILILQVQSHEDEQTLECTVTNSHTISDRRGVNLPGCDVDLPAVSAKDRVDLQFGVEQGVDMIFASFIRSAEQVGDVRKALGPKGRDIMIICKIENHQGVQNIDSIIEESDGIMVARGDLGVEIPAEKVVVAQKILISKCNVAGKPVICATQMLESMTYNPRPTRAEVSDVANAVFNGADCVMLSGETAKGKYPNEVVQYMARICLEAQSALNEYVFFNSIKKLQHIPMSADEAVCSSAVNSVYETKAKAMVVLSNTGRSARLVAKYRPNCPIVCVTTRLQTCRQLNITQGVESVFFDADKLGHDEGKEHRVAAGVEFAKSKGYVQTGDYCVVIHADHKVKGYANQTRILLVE
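Kinase-Glo luminescence read after 1 h RT reaction of 0.1 nM LmPK with 0.5 mM PEP and 0.1 mM ADP. Activity scaled between uninhibited and enzyme-free controls.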
Shiga toxin inh: A qHTS for Small Molecule Inhibitors of Shiga Toxin | Vero cells, Shiga toxin protein synthesis inhibition reporter | inhibition, % at 38.7 µM | hit rate 9.2% among 290,000 | AID 2315, 2010; in the data active = inhibition mostly above about 28%, no sharp cut-off; inactive = mostly below about 43%; note: 0% is about no effect
Pf growth 96h: Primary qHTS for delayed death inhibitors of the malarial parasite plastid, 96 hour incubation | P. falciparum luciferase reporter growth, 96 h | Potency, µM (top dose mostly 28.7 µM), without a hit: top-dose activity change, negative = inhibition, hits mostly inhibitors | hit rate 6.9% among 320,000 | AID 504834, 2011; note: potency is the fitted concentration of half-maximal effect; % is set by controls: 0 for no effect and ±100 for the full control effect
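Plates of compound plus infected erythrocytes (2% hematocrit, 0.05% parasitemia final) incubate 96 hours, 37 C, 5% CO2. Detection reagent added; reduced luminescence from the parasites' luciferase reporter flags inhibition.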
* = called active by the depositor. Unless noted, calls come from the whole dose curve; as a rule, active = well fitted inhibition curve with a large enough effect; inconclusive = small, poorly fitted or top-dose-only effect, or another doubt; inactive = no such curve, though single readings can be large or run the other way.

`CSCCC(NC(=O)c1ccccc1Br)C(=O)NCC(c1ccco1)N1CCCCC1` (stereo not drawn) gave Pf growth 48h inconclusive and Pf growth 96h 9.3µM*.
COc1cccc(NC(=O)C(=O)NCCCn2ccnc2)c1 was read as Pf growth 48h 58%, Cycloheximide cs 34*, LmPK inh -8%, Shiga toxin inh 57 and Pf growth 96h inconclusive.
`CC(C)C(C(=O)NCC1CCCO1)N(C(=O)CNS(=O)(=O)c1ccc(F)cc1)C1CCCCC1` (stereo not drawn) gave Pf growth 48h -10%, Cycloheximide cs 1, LmPK inh -4%, Shiga toxin inh 8 and Pf growth 96h 3%.
CCCCCCCCOC(=O)c1nc(Cl)c(Cl)c(N)c1Cl was read as Pf growth 48h inconclusive, Cycloheximide cs -4, LmPK inh -5%, Shiga toxin inh -9 and Pf growth 96h inconclusive.
Screening COc1cc(OC)cc(-c2c(-c3cccs3)c3cc(-c4ccc5c(c4)OCO5)ccc3n2C)c1 returned Pf growth 48h 6% and Pf growth 96h -2%.
`CCC(NC(=O)c1cc(COc2ccc(Cl)cc2OC)on1)c1ccncc1` (stereo not drawn) gave Pf growth 48h 9%, Cycloheximide cs 38*, LmPK inh 1%, Shiga toxin inh 76* and Pf growth 96h -5%.
`C/C(=N\NC(=O)c1cccc([N+](=O)[O-])c1)c1cccs1` gave Pf growth 48h 64%, Cycloheximide cs 13, LmPK inh -2%, Shiga toxin inh 39* and Pf growth 96h 36%.
For Cc1c(C(C)(C)C)c(C=S)n2ccccc12 the results were Cycloheximide cs -3, LmPK inh -7%, Shiga toxin inh -1 and Pf growth 96h 10µM*.
Cc1ccc(CN2[C@@H](c3ccccc3)COCCS2(=O)=O)cc1 was read as Pf growth 48h 0%, Cycloheximide cs 12, LmPK inh 5%, Shiga toxin inh 14 and Pf growth 96h -91%.
For COc1ccc(-c2c(-c3ccc4c(c3)OCO4)noc2C)cn1 the results were Pf growth 48h 22%, Cycloheximide cs 25*, LmPK inh -3%, Shiga toxin inh 67* and Pf growth 96h 43%.
For CC1(C)S[C@@H]2[C@H](NC(=O)COc3ccccc3)C(=O)N2[C@H]1C(=O)O the results were Pf growth 48h 7%, Cycloheximide cs 9, Shiga toxin inh -2 and Pf growth 96h -16%.
CCn1c(CN2CCN(c3ccc(Cl)cc3)CC2)nc2ccccc21 was read as Pf growth 48h 12µM*, Cycloheximide cs -2, LmPK inh -1%, Shiga toxin inh -2 and Pf growth 96h inconclusive.
Screening O=C(CSc1ccc(-c2ccco2)nn1)c1cccc([N+](=O)[O-])c1 returned Pf growth 48h inconclusive, Cycloheximide cs -5, LmPK inh 3%, Shiga toxin inh 20 and Pf growth 96h 13µM*.
`COc1ccc(NC(=O)c2ccc(CNc3c(NC4CCCCC4)c(=O)c3=O)cc2)cc1OC` gave Cycloheximide cs 4, LmPK inh 8%, Shiga toxin inh 20 and Pf growth 96h 15µM*.
Screening COc1cc(OC)c(OC)cc1CNCc1ccco1 returned Pf growth 48h 28%, Cycloheximide cs -3, LmPK inh 1%, Shiga toxin inh 26 and Pf growth 96h 38%.
Screening O=C(Nc1nnc(C2CC2)s1)C1COc2ccccc2O1 (stereo not drawn) returned Pf growth 48h inactive, Cycloheximide cs 34*, LmPK inh 0%, Shiga toxin inh 75 and Pf growth 96h 235%.
Screening Cc1cccc(OCCn2c(=S)[nH]c3ccccc32)c1 returned Pf growth 48h inconclusive, Cycloheximide cs 13*, LmPK inh -3%, Shiga toxin inh 19 and Pf growth 96h 13µM*.
`CNS(=O)(=O)c1ccc2c3c(cccc13)C(=O)N2` gave Pf growth 48h 12%, Cycloheximide cs -3, LmPK inh 0%, Shiga toxin inh -6 and Pf growth 96h 0%.
For CC(C)CN(C(=O)CN1CCc2ccccc21)c1c(N)n(CC(C)C)c(=O)[nH]c1=O the results were Pf growth 48h -20%, Cycloheximide cs -2, LmPK inh 0%, Shiga toxin inh -13 and Pf growth 96h -27%.
Screening Cc1onc(-c2ccccc2)c1-c1nnc(COC(=O)c2ccc(O)cc2)o1 returned Pf growth 48h -19% and Pf growth 96h inconclusive.
For Cc1ccc(C(=O)CSc2nnc(N)s2)c(C)c1 the results were Pf growth 48h 109%, Cycloheximide cs 38*, LmPK inh -5%, Shiga toxin inh 78* and Pf growth 96h -7%.
COc1cc(C(=S)N2CCOCC2)cc(OC)c1OS(=O)(=O)c1ccc(Cl)cc1 was read as Pf growth 48h inconclusive, Cycloheximide cs -2, LmPK inh 5% and Pf growth 96h 10µM*.
`COc1ccc(N2CCN(CC(=O)N3CCC(C)CC3)CC2)cc1` gave Pf growth 48h 4%, Cycloheximide cs -8, LmPK inh 2%, Shiga toxin inh -14 and Pf growth 96h -10%.
COc1cc2ccccc2cc1C(=O)Nc1ccc(N2CCN(C)CC2)cc1 was read as Pf growth 48h inconclusive, Cycloheximide cs 43*, LmPK inh -2% and Shiga toxin inh 60.
`CCOc1ccccc1Nc1nc(-c2cccnc2)cs1` gave Pf growth 48h 13µM*, Cycloheximide cs -1, LmPK inh 2%, Shiga toxin inh -3 and Pf growth 96h 0%.
`CN(C)S(=O)(=O)c1ccc(C(=O)NCCS(=O)(=O)N2CCN(c3ccc(F)cc3)CC2)cc1` gave Pf growth 48h 11%, Cycloheximide cs -3, LmPK inh 0%, Shiga toxin inh -9 and Pf growth 96h 7%.
Screening Cc1ccc(-c2nc3cccnc3s2)cc1NC(=O)C1c2ccccc2Oc2ccccc21 returned Pf growth 48h inconclusive, Cycloheximide cs 30*, LmPK inh -3%, Shiga toxin inh 29 and Pf growth 96h -20%.
For CCCCCCCCCCCCCCCC(=O)OCC(COP(=O)(O)OCC[N+](C)(C)C)OC(=O)CCCCCCCCCCCCCCC (stereo not drawn) the results were Pf growth 48h -4% and Pf growth 96h -11%.
